# NPSR antagonist – antagonists of human neuropeptide S receptor cAMP signaling. hit rate 1% among 220,000. Q6W5P4. AID 1461. CHO-NPSR cells, cAMP TR-FRET, antagonist mode. Potency, µM (doses to about 38.3 µM), hits mostly inhibitors; further: nearly all actives have a fitted effect of over 50% in size
# Target sequence (Q6W5P4 whole entry, looked up): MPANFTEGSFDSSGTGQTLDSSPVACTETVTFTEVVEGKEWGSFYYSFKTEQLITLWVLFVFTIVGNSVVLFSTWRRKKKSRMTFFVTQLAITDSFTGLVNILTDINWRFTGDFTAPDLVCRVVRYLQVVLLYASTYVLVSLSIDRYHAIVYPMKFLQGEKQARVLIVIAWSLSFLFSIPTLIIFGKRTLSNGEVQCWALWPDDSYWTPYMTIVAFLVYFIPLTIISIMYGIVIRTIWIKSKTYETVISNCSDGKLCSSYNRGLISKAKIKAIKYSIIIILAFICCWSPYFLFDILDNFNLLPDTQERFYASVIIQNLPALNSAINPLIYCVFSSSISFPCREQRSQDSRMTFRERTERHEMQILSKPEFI
# Tau fibril ThT – inhibitors of human tau fibril formation, thioflavin T binding. P10636. recombinant tau K18 P301L, heparin-induced fibrillization, ThT fluorescence. AID 1460. hit rate 2.1% among 270,000. Potency, µM (highest dose often 57.4 µM), hits mostly inhibitors; further: nearly all actives have a fitted effect of over 55% in size
# Target sequence (P10636 561-689 P618L limits assumed): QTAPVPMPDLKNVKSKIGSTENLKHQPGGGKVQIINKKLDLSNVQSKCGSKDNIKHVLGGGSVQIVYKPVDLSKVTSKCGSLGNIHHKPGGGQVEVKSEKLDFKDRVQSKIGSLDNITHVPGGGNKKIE
#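 Tau K18 P301L fragment (15 uM unlabeled plus 0.24 uM Alexa 594-labeled) in 100 mM sodium acetate pH 7 with compound, fibrillization induced by 20 uM heparin for 6 hr at 37 C. Thioflavin T (30 uM) added, fluorescence read after 1 hr (ex 450, em 510 nm).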
# HPGD block – HPGD (human) dehydrogenase inhibition; Potency, µM, usual class: inhibitors; AID 894; P15428; purified HPGD, NADH fluorescence kinetic, PGE2 substrate; hit rate 4.3% among 150,000; active means well fitted inhibition curve with a large enough effect, not every such curve was filed as active; inconclusive means small, poorly fitted or top-dose-only effect, or another doubt; inactive means no such curve, though single readings can be large or run the other way
#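 20 nM HPGD preincubated 15 min at room temperature with compound in 50 mM Tris-HCl pH 8, 0.01% Tween 20. Started with 1 mM NAD+ and 30 uM prostaglandin E2; NADH fluorescence (360/450 nm) read 5 times over 30-s intervals, last minus first.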
# Tau fibril FP – tau fibrillization inhibition (FP); AID 1468; P10636; hit rate 0.39% among 280,000; K18 P301L tau heparin fibrillization, Alexa594 FP, 6 h; Potency, µM (series often up to 57.7 µM), usual class: inhibitors; further: nearly all actives have a fitted effect of over 55% in size
#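 Steps: dispense K18 P301L tau (15 uM plus 0.24 uM Alexa 594 tracer, final) in pH 7 sodium acetate; add compound; add heparin (20 uM final); incubate 6 hr, 37 C; add ThT (30 uM final); after 1 hr ambient, read FP.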
# ALDH1A1 inh – ALDH1A1 (human) enzyme inhibition; P00352; Purified ALDH1A1, NADH fluorescence, propionaldehyde substrate; Potency, µM (highest dose often 75.3 µM), most hits filed as inhibitors; hit rate 7.3% among 220,000; AID 1030; active means well fitted inhibition curve with a large enough effect, not every such curve was filed as active; inconclusive means small, poorly fitted or top-dose-only effect, or another doubt; inactive means no such curve, though single readings can be large or run the other way
# Tau fluor cs – counter-screen for tau fibril formation inhibitors | hit rate 0.93% among 280,000 | Potency, µM (doses to about 57.7 µM) | tau K18 P301L Alexa594 fluorescence, heparin fibrillization | AID 1463; further: nearly all actives have a fitted effect of over 55% in size
#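 Human tau K18 P301L (15 uM unlabeled, 0.24 uM Alexa 594-labeled) in 100 mM sodium acetate pH 7 with 20 uM heparin, 6 hr at 37 C. ThT 30 uM added, 1 hr ambient; Alexa 594 FP and total fluorescence read at 555/632 nm.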
# A number is an active result; - = inactive; ? = inconclusive; . = no result shown; [ ] = another dose, or the depositor's remark. Hits are enriched below; roughly 9.5% of the tested compounds scored in any of these assays. Unless noted, the call rests on the fitted dose curve; in most records, active means well fitted curve in the direction sought with a large enough effect; inconclusive means small, poorly fitted or top-dose-only effect, or another doubt; inactive means no such curve, though single readings can be large; an effect the other way counts as inactive or inconclusive.
SMILES,NPSR antagonist,Tau fibril ThT,HPGD block,Tau fibril FP,ALDH1A1 inh,Tau fluor cs
O=C(CSc1nc(-c2ccccc2F)nc2nc[nH]c12)Nc1c(Cl)cc(Cl)cc1Cl,5.01µM,-,-,-,-,-
COC(=O)c1ccc(Cl)cc1NC(=O)/C=C/c1ccc(C)o1,-,-,?,-,20µM,-
CC(C)Sc1nc2c(c(=O)n(C)c(=O)n2C)n1Cc1ccc(Cl)cc1,?,?,-,-,8.91µM,-
Nc1cccnc1Sc1ccc([N+](=O)[O-])cn1,-,?,10µM,-,?,-
COc1ccc(-n2cnc3cc(NS(=O)(=O)c4ccccc4)ccc32)cc1,-,-,11µM,?,?,-
Cc1ccc(C)n1-c1sc2c(c1C#N)CCCC2,?,-,-,-,-,-
O=C(CC1(O)C(=O)N(Cc2ccccc2Cl)c2ccccc21)c1ccco1 (stereo unspecified),-,-,-,-,1.3µM,-
COc1ccc(CN(CC2CCC(C(=O)O)CC2)C(=S)Nc2ccccc2C)cc1 (stereo unspecified),-,-,.,-,?,-
Cc1nn(Cc2cccc(C(=O)Nc3ccn(Cc4ccccc4F)n3)c2)c(C)c1[N+](=O)[O-],-,-,-,-,-,-
O=C(CNc1cc(S(=O)(=O)N2CCCC2)ccc1OCC(F)(F)F)Nc1cccc(C(F)(F)F)c1,-,-,-,?,-,?
O=[N+]([O-])c1cccc2c(Cl)ccnc12,-,-,.,-[2.34 µM],?,-
CCN1C(=O)C(CC(=O)Nc2ccc(F)cc2)N(CCc2ccc(OC)cc2)C1=S (stereo unspecified),-,-,.,?,10µM,?
O=C(NCc1ccccn1)c1ccc(NC(=O)c2ccco2)cc1,-,-,14µM,-,?,-
CC(C)Cn1c(C(C)C)nc([N+](=O)[O-])c1S(=O)(=O)c1ccc(F)cc1,-,?,-,-,-,-
NC(=O)C1(N2CCCCC2)CCN(C(=S)NCCc2ccccc2)CC1,-,-,.,-,-,-
NC(=O)N/N=C/c1cccc(OCc2ccc(F)cc2)c1,-,-,.,-,-,-
Cc1ccc(OCC(=O)N(Cc2ccc(N(C)C)cc2)C2CCS(=O)(=O)C2)cc1 (stereo unspecified),-,-,-,-,18µM,-
CS(=O)(=O)Oc1ccc2c(c1)O/C(=C\c1cccnc1)C2=O,-,?,.,-,11.2µM,-
CCN(CC)S(=O)(=O)c1ccc(Cl)c(NC(=O)c2cc(Cl)cc(Cl)c2)c1,-,-,-,-,-,-
Cc1ccc(C(=O)Nc2cccc([N+](=O)[O-])c2)cc1S(=O)(=O)Nc1ccc(NC(=O)c2ccccc2)cc1,-,-,-,?,?,4.47µM[quencher]
CCOC(=O)c1cnc(SCC(=O)Nc2cc(OC)cc(OC)c2)nc1N,-,?,-,-,-,-
Cc1ccccc1OCC(=O)Nc1ccc2c(c1)Cc1ccccc1-2,-,-,.,-,-,-
Cc1nc2c(=O)n(-c3ccc(F)c(Cl)c3)nc(C)c2s1,-,-,.,-,-,-
O=C(NCc1ccccc1)c1cccc(OCC(=O)N2CCN(C(=O)c3ccco3)CC2)c1,-,-,-,-,16µM,-
Nc1ccc2c(c1)C(=O)c1ccccc1C2=O,.,.,-,.,?,.
SMILES,NPSR antagonist,Tau fibril ThT,HPGD block,Tau fibril FP,ALDH1A1 inh,Tau fluor cs
O=C1C=C[C@@H](O)[C@H]2[C@@H]3C(=O)N(Cc4ccccc4)C(=O)[C@@H]3CC[C@H]12,.,-[11.5 µM],.,-[11.6 µM],3.2µM,-[11.6 µM]
Cc1oc(-c2ccccc2)cc1C(=O)Nc1ccccc1,-,-,-,-,-,-
Cc1ccc2c(CN3CCN(C(=O)c4ccco4)CC3)cc(=O)oc2c1C,-,-,.,-,25µM,-
COc1ccc(Cn2nnnc2C(c2ccncc2)N2CCOCC2)cc1 (stereo unspecified),-,-,-,-,28µM,-
CCn1c(SCC(=O)Nc2ccc(C(=O)OC)cc2)nc2cccnc21,-,-,3.5µM,?,-,-
Cc1ccccc1C(=O)Nc1ccc2nc(SCCOc3ccccc3)sc2c1,.,-,.,?,.,-
C/C(=N\NS(=O)(=O)c1ccccc1)c1ccc2c(c1)OCO2,-,-,.,-,?,-
CCC(=O)Nc1cccc(NC(=O)c2cccc([N+](=O)[O-])c2C)c1,-,-,-,-,-,-
COc1ccc(C(=O)[C@]2(C)C=C(c3ccc(OC)cc3)[C@H](C)C2)cc1,.,-,-,-,-,-
